Screen size: about 1,500 compounds; about 100 (6.7%) were called active. About 7% were inconclusive and are not listed. The full list was thinned out, with actives kept by preference. Values without a mark were called inactive. Calls come from the whole dose curve; as a rule, active = well fitted inhibition curve with a large enough effect; inconclusive = small, poorly fitted or top-dose-only effect, or effect the other way; inactive = flat fitted curve, though single readings scatter.
Target: Runt-related transcription factor 1 (Homo sapiens) + Core-binding factor subunit beta (Homo sapiens) (UniProt Q01196+Q13951)
Sequence (Q01196 whole entry, looked up): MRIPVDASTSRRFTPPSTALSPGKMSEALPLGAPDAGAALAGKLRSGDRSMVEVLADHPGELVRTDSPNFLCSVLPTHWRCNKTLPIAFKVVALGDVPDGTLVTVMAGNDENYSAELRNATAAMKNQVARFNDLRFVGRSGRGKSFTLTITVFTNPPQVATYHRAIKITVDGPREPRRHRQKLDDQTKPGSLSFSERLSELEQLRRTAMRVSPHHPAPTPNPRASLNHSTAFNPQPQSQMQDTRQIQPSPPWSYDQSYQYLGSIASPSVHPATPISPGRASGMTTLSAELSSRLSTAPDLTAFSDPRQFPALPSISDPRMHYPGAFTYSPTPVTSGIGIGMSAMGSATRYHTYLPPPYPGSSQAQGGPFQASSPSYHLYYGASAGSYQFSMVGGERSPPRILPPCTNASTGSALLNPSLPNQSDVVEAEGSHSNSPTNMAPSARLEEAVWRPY
Sequence (Q13951 whole entry, looked up): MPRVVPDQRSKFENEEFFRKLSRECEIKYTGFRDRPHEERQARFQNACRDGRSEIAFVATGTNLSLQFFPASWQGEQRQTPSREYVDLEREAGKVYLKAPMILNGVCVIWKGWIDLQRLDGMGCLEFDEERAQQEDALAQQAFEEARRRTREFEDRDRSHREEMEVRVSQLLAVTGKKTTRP
Test: qHTS Assay for Compounds Blocking the Interaction Between CBF-beta and RUNX1 for the Treatment of Acute Myeloid Leukemia: Hit Validation; note: nearly all actives have a fitted effect of over 60% in size
Details: AlphaScreen CBFb-His/RUNX1-biotin binding; series mostly up to 59.8 µM; activity, negative = inhibition: at the top concentration
In short: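 AlphaScreen proximity assay: His-tagged CBF-beta and biotinylated RUNX1 (30 nM each) preincubated 20 min, then compound 15 min, then nickel and streptavidin beads 90 min, all at room temperature; signal read at […]em 440 nm.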
% is set by controls: 0 for no effect and ±100 for the full control effect; potency is the fitted concentration of half-maximal effect.

Point of comparison: `Cc1ccc(C)c(N2CCN(c3ccncc3N)CC2)c1`, “activity, negative = inhibition” value -11.1%. Against it:
- CCNC(=S)N1N=C2c3ccccc3CCC2C1c1ccc(F)cc1 (stereo unspecified) — higher, 7.45%
- Nc1cccnc1Oc1ccccc1F — higher, -2.77%
- Cn1c(-c2ccc3ccccc3n2)[n+](C)c2ccccc21 — lower, -16.8%
- Cc1cc(NC(=O)CN2CCCCC2)n(-c2ccccc2)n1 — higher, 2.06%
- NNC(=O)c1ccc(COCC(F)(F)C(F)F)cc1 — higher, -1.86%
- CC(C)(C)S(=O)(=O)/C(C#N)=C/Nc1ccccn1 — higher, -2.32%
- CSc1nc2cc(S(=O)(=O)N3CCCCC3)ccc2s1 — higher, -1.3%
- O=C(O)c1nccnc1C(=O)Nc1ccc(S(=O)(=O)N2CCOCC2)cc1 — higher, -6.89%
- COC(=O)CC1=C(C(=O)OC)[C@@H](c2ccccc2[N+](=O)[O-])C(C#N)=C(N)O1 — higher, 3.04%
- Cc1ccc(NC(=O)CSc2n[nH]c(N)n2)cc1S(=O)(=O)N1CCOCC1 — higher, -1.46%
- CCOc1ccc(N2C(=O)CC(NNc3nc4ccccc4s3)C2=O)cc1 (stereo unspecified) — higher, 5.71%
- Cc1nnn(C23C[C@@H]4C[C@@H](CC(C(=O)N5CCN(c6ccccc6)CC5)(C4)C2)C3)n1 — higher, -5.35%
- COC(=O)[C@H](CCSC)NC(=O)Nc1cc(OC)cc(OC)c1 — lower, -12.2%
- COc1ccc(C(=O)NC(=S)Nc2ccc(CN3CCOCC3)cc2)cc1 — the same, -11.1%
- Cn1c(=O)c([N+](=O)[O-])c(NCC2CCCO2)c2ccccc21 (stereo unspecified) — higher, -0.834%
- Cc1cccc(C(=O)N/C(=C\c2ccc(C)o2)C(=O)O)c1 — lower, -12.8%
- CC(C)(C)OC(=O)N1Cc2cc3ccccc3nc2C1CO (stereo unspecified) — higher, -2.12%
- COC(=O)CNC(=O)CSc1ccccn1 — higher, 6.43%
- CCOc1ccc(Nc2c3ccccc3nc3ccccc23)cc1 — lower, -13%
- COc1ccccc1CC(=O)Nc1cccc(C(=O)Nc2nccs2)c1 — higher, -6.81%
- COc1ccc(/C=N/NC(=O)Cn2ccnc2C)cc1OC — higher, -9.74%
- CCOc1ccc(NC(=O)Nc2cc(C(C)C)c(O)cc2C)cc1 — higher, -2.87%
- COC(=O)[C@H](C)NC(=O)NCc1ccccc1 — higher, -3.2%
- Cc1oc(S(=O)(=O)N2CCCCC2)cc1NC(=O)Nc1ccc(F)cc1 — higher, -4.08%
- CC1CN(S(=O)(=O)c2cccc(C(F)(F)F)c2)CC(C)O1 (stereo unspecified) — higher, -0.629%
- COc1ccc(NC(=O)CCC(=O)N/N=C/c2ccncc2)cc1 — higher, 4.92%
- CC(C)CC1C2C(=O)N(c3ccccc3)C(=O)C2ON1c1ccccc1 (stereo unspecified) — higher, 0.251%
- c1ccc2sc(SCSc3nc4ccccc4s3)nc2c1 — higher, -3.42%
- CC1(C)CC(=O)C2=C(C1)OC(N)=C(C#N)[C@@H]2c1ccccc1[N+](=O)[O-] — higher, -5.53%
- COc1ccc(/C=N/NC(=O)c2cnccn2)c(OC)c1OC — higher, -4.33%
- CSc1ccc(C(=O)NCC(=O)O)cc1[N+](=O)[O-] — higher, -1.02%
- CC(C)(C)c1ccc(NC(=O)c2ccsc2)cc1 — higher, 6.68%
- COC(=O)c1ccc(S(=O)(=O)N(C2CCCCC2)C2CCCCC2)n1C — higher, -5.96%
- CCN(CC)CCN1C(=O)C(=O)/C(=C(/O)c2ccc3c(c2)CC(C)O3)C1c1ccc(OC)cc1 (stereo unspecified) — higher, -3.3%
- O=S(=O)(Nc1nc(SCc2ccc(Cl)cc2)n[nH]1)c1ccccc1 — lower, -15.9%
- CCOC(=O)N1CCC(NC(=O)CCCC(=O)O)CC1 — higher, 6.93%
- Cc1ccccc1-c1noc(-c2ccccc2C(=O)NCC2CCCO2)n1 (stereo unspecified) — higher, -6.51%
- C/C(Cc1nnn(-c2cc(C)on2)n1)=N\O — higher, -0.472%
- CCOC(=O)Cc1csc(NC(=O)Cc2ccc(Br)cc2)n1 — higher, -4.76%
- COc1ccc(-c2nnsc2N2C(=O)c3ccccc3C2=O)cc1 — higher, -3.86%
- COC(=O)C(=Cc1ccccc1[N+](=O)[O-])C(=O)OC — higher, -2.17%
- CC(=O)Nc1ccc(S(=O)(=O)Nc2cc(-c3ccccc3)nn2C)cc1 — higher, 0.969%
- CN(C)C(=O)Nc1ccccc1 — higher, -3.42%
- O=C(/C=C/c1ccccc1)c1c[nH]c2ccccc12 — higher, -1.47%
- Cc1cccc(CC(=O)c2c[nH]c3ccccc23)c1 — higher, -8.61%
- Cc1onc(-c2c(F)cccc2Cl)c1C(=O)N1CCSCC1 — higher, -1.82%
- O=C(O)c1cnc2[nH]c3ccccc3n2c1=O — lower, -12%
- Nc1nc(Nc2ccccc2)nc(NCCO)c1[N+](=O)[O-] — higher, -6.03%
- Cc1ccn(C)c(=N)c1 — higher, -1.05%
- COc1ccc(NS(=O)(=O)c2ccc3c(c2)CCO3)cc1 — lower, -11.6%
- NNC(=O)c1ccc(Cn2cccn2)o1 — higher, -3.9%
- FC(F)(F)c1cccc(-n2c(Cn3nnc4ccccc43)n[nH]c2=S)c1 — higher, 7.14%
- Nc1cc(=O)[nH]c(SCC(=O)Nc2cc(Cl)ccc2Cl)n1 — higher, -10%
- O=C(O)/C=C/C(=O)Nc1ccc(Cl)cc1C(=O)c1ccccc1 — higher, -3.57%
- O=C(/C=C/c1ccc(O)c(O)c1)c1ccccc1O — lower, -28.7%
- NCCc1ccc(O)c(O)c1 — higher, -10.7%

For `O=C(NN1C(=O)CSC1=S)C(=O)NN1C(=O)CSC1=S`, the Potency was 8.91 µM (active).
In the case of `O=S(=O)(c1ccc2nc(-c3ccco3)c(-c3ccco3)nc2c1)N1CCOCC1`, the Potency is reported as 5.46 µM (active).
With `O=c1c(-c2cc(O)c(O)c(O)c2)coc2cc(O)c(O)c(O)c12` the Potency was 0.447 µM (active).
With `CCOc1ccc(NC(=O)CSc2ccc(-c3ccccn3)nn2)cc1` the Potency was 5.01 µM (active).
With `O=C(CSc1ccc(-c2ccccn2)nn1)NCc1ccccc1` the Potency was 5.62 µM (active).
For `COc1ccc(NC(=O)CSc2ccc(-c3ccccn3)nn2)cc1OC`, the Potency was 4.47 µM (active).
With `Nc1c(C(=O)NCC2CCCO2)sc2nc3c(c(-c4ccco4)c12)CC/C3=C\c1ccco1` (stereo unspecified) the Potency was 12.6 µM (active).
With `O=C(O)C[C@@H]1C(=O)O[C@@H]2C(COC(=O)c3cc(O)c(O)c(O)c3)O[C@@H](OC(=O)c3cc(O)c(O)c(O)c3)[C@@H](OC(=O)c3cc(O)c(O)c4c3[C@H]1[C@H](O)C(=O)O4)[C@H]2OC(=O)c1cc(O)c(O)c(O)c1` (stereo partly specified) the Potency was 0.0316 µM (active).
`CC(Cc1c[nH]c2ccccc12)C(=O)O` (stereo unspecified) was tested, and the Potency was 12.2 µM (active).
With `Cc1cc(=O)cc2oc3cc(N)c(-c4c(C)cc(O)cc4O)c(C)c3nc1-2` the Potency was 8.88 µM (active).
With `COc1ccc(OC)c(-c2c3cc(O)c(=O)cc-3oc3cc(O)c(O)cc23)c1` the Potency was 2.24 µM (active).
In the case of `NCC(=O)Nc1ccc(Cl)cc1C(=O)c1ccc[nH]1`, the Potency is reported as 3.55 µM (active).
With `NC(Cc1ccc(O)c(O)c1)C(=O)O` (stereo unspecified) the Potency was 1.12 µM (active).
For `N[C@H](Cc1ccc(O)c(O)c1)C(=O)O`, the Potency was 8.91 µM (active).

Reference: PubChem BioAssay AID504374 (National Center for Advancing Translational Sciences (NCATS), 2011)
